Data on 40 molecules can be found in PubChem BioAssay AID624094 (National Center for Advancing Translational Sciences (NCATS), 2012).

Records with an inconclusive call do not appear. The source made the active and inactive calls. The call rests on the fitted dose curve; in most records, active means well fitted inhibition curve with a large enough effect; inconclusive means small, poorly fitted or top-dose-only effect; inactive means flat fitted curve, though single readings scatter.

The target of this test is Dual specificity protein kinase CLK4 (Homo sapiens) (UniProt Q9HAZ1). Kind of test: Confirmation Assay for Inhibitors of Clk4 (Kinase-Glo Assay): KU probe. The note with it: recombinant Clk4, Kinase-Glo ATP luminescence; series mostly up to 76.9 µM; activity, negative = inhibition: at the top concentration. The protocol: NIH Molecular Libraries Probe Production Centers Network [MLPCN] NIH Chemical Genomics Center [NCGC] MLPCN Grant: 1R03MH084827-01 Assay Submitter (PI): Tom Misteli NCGC Assay Overview: Clk4 (Invitrogen, cat# PV3839) was assayed using ATP and the RS repeat peptide (AnaSpec cat # 61722) as substrates. Following the Clk4 reaction, the remaining ATP levels were detected using Promega Kinase-Glo technology wherein the remaining ATP from the kinase reaction is detected using Ultra-Glo luciferase and D-luciferin which generates a bioluminescence signal from the ATP.
Dual specificity protein kinase CLK4 (Homo sapiens), sequence (Q9HAZ1 whole entry, looked up): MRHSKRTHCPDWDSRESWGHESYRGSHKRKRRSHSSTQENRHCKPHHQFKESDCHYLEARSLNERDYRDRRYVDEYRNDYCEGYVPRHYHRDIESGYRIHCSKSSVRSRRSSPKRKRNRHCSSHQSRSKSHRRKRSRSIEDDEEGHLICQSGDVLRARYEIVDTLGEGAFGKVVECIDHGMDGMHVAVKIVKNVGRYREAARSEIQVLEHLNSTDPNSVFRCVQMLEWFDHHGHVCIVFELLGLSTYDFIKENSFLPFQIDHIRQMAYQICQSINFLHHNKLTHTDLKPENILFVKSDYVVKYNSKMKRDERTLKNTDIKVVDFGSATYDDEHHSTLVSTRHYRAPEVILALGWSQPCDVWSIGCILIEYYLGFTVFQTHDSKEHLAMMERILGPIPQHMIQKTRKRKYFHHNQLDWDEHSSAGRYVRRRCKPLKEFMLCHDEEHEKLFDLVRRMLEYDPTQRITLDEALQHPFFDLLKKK
NCGC Assay Protocol Summary: Two uL/well of substrate-buffer solution (100 uM RS peptide, 1 uM ATP, 25 mM Tris pH7.5, 10 mM MgCl2, 0.5 mM EGTA, 2.5 mM DTT, 0.01% Triton X-100 final concentration) was dispensed into 1536-well, assay plates (Greiner, solid white medium-binding plates) with Aurora Discovery BioRAPTR Flying Reagent Dispenser (FRD; Beckton-Dickenson). Using a Kalypsys pin tool equipped with a 1536-pin tool, 23 nL of compound solution was transferred to the assay plate. One uL/ well Clk4-buffer solution (25 nM Clk4, 25 mM Tris pH 7.5, 10 mM MgCl2, 0.5 mM EGTA, 2.5 mM DTT, 0.01% Triton X-100, final concentrations) was then added using the FRD yielding a total kinase reaction volume of 3 uL/ well. After 4.5 hours of room temperature incubation, 3 uL Kinase-Glo reagent was added for a final assay volume of 6 uL/ well. Luminescence was detected with the ViewLux plate reader (Perkin Elmer, Waltham, MA) after 5 min incubation using a 5 second exposure time and 2x binning.
(In general: Kinase-Glo reads ATP consumption through a luciferase reaction.)
Turning to `c1nc(NCCC2CCCO2)c2cc(-c3ccc4c(c3)OCO4)ccc2n1` (stereo not given), the Potency is 0.0519 µM (active).

`CC(=O)c1ccc(-c2ccc3ncnc(NCc4ccc(C)o4)c3c2)o1`: the Potency was 0.13 µM (active).

Turning to `CCCNc1ncnc2ccc(-c3ccc4c(c3)OCO4)cc12`, the Potency is 0.0582 µM (active).

Consider `O=c1cnc2cnc(Nc3ccccc3)nc2n1CCc1ccccc1`, for which the Potency was 0.184 µM (active).

Consider `c1cncc(CNc2nccc(-c3ccc4[nH]ncc4c3)n2)c1`, for which the Potency is 0.026 µM (active).

Turning to `CCNC(=O)c1ccc(-c2ccc3ncnc(NCC4CCCO4)c3c2)o1` (stereo not given), the Potency was 0.328 µM (active).

`Brc1cc(Br)cc(CNc2ccnc(-c3ccc4c(c3)OCO4)n2)c1`: the Potency was 5.82 µM (active).

On to `Cc1c(-c2ccnc(NCc3cccnc3)n2)sc(=O)n1C`, for which the Potency was 0.0463 µM (active).

On to `COc1ccc(-c2ccnc(NCc3ccc(Cl)c(Cl)c3)n2)cc1`, for which the Potency is 0.184 µM (active).

In the case of `c1nc(NCC2CCCCC2)c2cc(-c3ccc4c(c3)OCO4)ccc2n1`, the Potency was 0.0654 µM (active).

As for `Fc1cc(CNc2ccnc(-c3ccc4c(c3)OCO4)n2)cc(F)c1F`, the Potency was 23.2 µM (active).

As to `Brc1cncc(CNc2ccnc(-c3ccc4c(c3)OCO4)n2)c1`, the Potency is 8.23 µM (active).

In the case of `Clc1ccc(CNc2ccnc(-c3cccnc3)n2)cc1`, the Potency was 16.4 µM (active).

For `Fc1cc(CNc2ccnc(-c3ccc4c(c3)OCO4)n2)ccc1Cl`, the Potency was 13 µM (active).

As to `COc1cccc(-c2nccc(NCc3ccc(Cl)cc3)n2)c1`, the Potency was 13 µM (active).

On to `c1cncc(CNc2cc(-c3ccc4c(c3)OCO4)ncn2)c1`, for which the Potency is 6.54 µM (active).

As for `Clc1ccc(CNc2nccc(-c3ccc4c(c3)OCO4)n2)cc1Cl`, the Potency was 0.0412 µM (active).

As for `Cc1c(-c2ccnc(NCc3ccc(Cl)cc3)n2)sc(=O)n1C`, the Potency was 0.0582 µM (active).

`Clc1ccc(CNc2ccnc(-c3ccc4c(c3)OCO4)n2)cc1Cl`: the Potency was 13 µM (active).

For the molecule `c1cc(CNc2ccnc(-c3ccc4c(c3)OCO4)n2)ccn1`, the Potency is 16.4 µM (active).

As for `O=C(O)c1ccc(-c2ccc3ncnc(N4CCOCC4)c3c2)o1`, the Potency was 0.582 µM (active).

Regarding `Fc1ccc(CNc2ccnc(-c3ccc4c(c3)OCO4)n2)cc1Cl`, the Potency is 5.19 µM (active).

As to `c1ccc2ncc(CNc3ccnc(-c4ccc5c(c4)OCO5)n3)cc2c1`, the Potency is 29.2 µM (active).

Take `c1nc(NCC2CCCOC2)c2cc(-c3ccc4c(c3)OCO4)ccc2n1` (stereo not given): the Potency is 0.0654 µM (active).

Turning to `Cc1csc(CNc2ncnc3ccc(-c4ccc(CO)o4)cc23)n1`, the Potency was 0.923 µM (active).

Regarding `c1nc(NCC2CCCCO2)c2cc(-c3ccc4c(c3)OCO4)ccc2n1` (stereo not given), the Potency is 0.0292 µM (active).

In the case of `Fc1ccc(CNc2ccnc(-c3ccc4c(c3)OCO4)n2)cc1F`, the Potency is 18.4 µM (active).

As for `Brc1cc(Br)cc(CNc2nccc(-c3ccc4c(c3)OCO4)n2)c1`, the Potency was 0.0368 µM (active).

For `c1cncc(CNc2ccnc(-c3ccc4[nH]ncc4c3)n2)c1`, the Potency is 0.146 µM (active).

With `CC(C)(C)CNc1ncnc2ccc(-c3ccc4c(c3)OCO4)cc12`, the Potency was 0.0654 µM (active).

Take `c1nc(NCC2CCOC2)c2cc(-c3ccc4c(c3)OCO4)ccc2n1` (stereo not given): the Potency is 0.0582 µM (active).

Turning to `O=[N+]([O-])c1cc(Nc2nccc(-c3ccc4c(c3)OCO4)n2)cc(C(F)(F)F)c1`, the Potency was 0.104 µM (active).

Turning to `Clc1ccc(CNc2nccc(-c3ccc4[nH]ncc4c3)n2)cc1Cl`, the Potency is 0.026 µM (active).

As to `c1cncc(CNc2ccnc(-c3ccc4ccccc4c3)n2)c1`, the Potency was 14.6 µM (active).

Take `O=C(O)c1ccc(-c2ccc3ncnc(NCc4nccs4)c3c2)o1`: the Potency is 0.923 µM (active).

As for `COc1cccc(-c2nccc(NCc3ccc(C)cc3)n2)c1`, the Potency is 23.2 µM (active).

Take `COc1ccc(CNc2ccnc(-c3ccc(N(C)C)cc3)n2)cc1`: the “activity, negative = inhibition” value is -2.14% (inactive).

Regarding `COc1cccc(-c2nccc(NCc3ccc(Cl)c(Cl)c3)n2)c1`, the Potency was 14.6 µM (active).

As to `Clc1cc(Cl)cc(CNc2cc(-c3ccc4c(c3)OCO4)ncn2)c1`, the Potency is 1.64 µM (active).

`COc1ccc(-c2ccnc(NCc3ccc(Cl)c(Cl)c3)n2)cc1OC`: the Potency is 26 µM (active).
